Compound activity: PubChem BioAssay, National Center for Advancing Translational Sciences (NCATS)
HCMV inh: human cytomegalovirus inhibition | activity change, negative = inhibition, % at 57.5 µM | AID 1259415 | 410,000 tested, 4.5% active | HFF cells, HCMV-luciferase reporter, 72 h; hits give low values; in the data active = activity change below about -60%; inconclusive = no clear call, values can overlap the other calls; inactive = above about -39%
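HFF cells seeded 16 h at 37C, treated with compounds, infected with luciferase-reporter HCMV at MOI 1 PFU/cell; luciferase read at 72 h post infection, normalized to buffer-only and Salinomycin controls.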
MARV entry inh: inhibitors of Marburg virus binding or cell entry; Marburg virus pseudotyped entry inhibition, cell reporter; Potency, µM (titrated, usually from 37.8 µM), without a hit: at the highest dose activity change, negative = inhibition, actives largely listed as inhibitors; 300,000 tested, 1.8% active; AID 540276; calls by dose curve; tested in HEK293 cells; note: potency is the fitted concentration of half-maximal effect
HCV inhibitor: inhibitors of hepatitis C virus infection | Huh7.5.1 HCVcc-Cre infection, luciferase reporter, 44 h | Potency, µM (doses to about 41.8 µM), inactives show top-dose activity change, negative = inhibition, actives largely listed as inhibitors | 340,000 tested, 3.4% active; active = well fitted inhibition curve with a large enough effect; inconclusive = small, poorly fitted or top-dose-only effect, or another doubt; inactive = no such curve, though single readings can be large or run the other way; note: potency is the fitted concentration of half-maximal effect
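1,000 cells/well; 4 h culture; + compound; + HCVcc-Cre (~0.5 moi); 44 h; luciferase substrate, RT 15 min; read 15 sec.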
LASV entry inh: Lassa virus entry inhibition; Lassa virus pseudotype entry inhibition, cell reporter; Potency, µM (doses to about 37.9 µM), for the others: top-dose activity change, negative = inhibition, actives largely listed as inhibitors; 300,000 tested, 1.2% active; calls by dose curve; tested in HEK293 cells; note: potency is the fitted concentration of half-maximal effect; nearly all actives have a fitted effect of over 50% in size
FMDV inh: antivirals against foot and mouth disease virus | FMDV antiviral cell-based qHTS | 410,000 tested, 1.2% active | Potency, µM (doses to about 57.9 µM), for the others: at the top dose activity change, negative = inhibition, actives largely listed as inhibitors; calls by dose curve; tested in HEK293T cells; note: read-out not given here; potency is the fitted concentration of half-maximal effect; nearly all actives have a fitted effect of over 45% in size
Numbers without * were called inactive; ! = not confirmed by another sample; [ ] = another dose, or the depositor's remark. Only some compounds are listed: those with a hit (about 7.9% of all), similar ones and a draw of the others. % is set by controls: 0 for no effect and ±100 for the full control effect.

How did Nc1nn(S(=O)(=O)c2cccc3nsnc23)cc1-c1ccc(Br)cc1 do in these assays?
HCMV inh: -9; MARV entry inh: inconclusive; HCV inhibitor: 10µM*; LASV entry inh: -2%; FMDV inh: -21%

How did CN(C)S(=O)(=O)c1ccc(Cl)c(NC(=O)CSc2nc3c(cc2C#N)C(=O)CCC3)c1 do in these assays?
HCMV inh: -20; MARV entry inh: 0%; HCV inhibitor: 9%; LASV entry inh: -10%; FMDV inh: -16%

What do the screens show for `COc1ccc(OC)c(C2c3c(-c4ccc(Br)cc4)n[nH]c3C(=O)N2c2ccc(Cl)cc2)c1` (configuration not stated)?
HCMV inh: -105*; MARV entry inh: inconclusive; LASV entry inh: inconclusive; FMDV inh: -24%

Results for CN1CCC(=C2c3ccccc3CC(=O)c3sccc32)CC1 ?
HCMV inh: -65*!; MARV entry inh: inconclusive; HCV inhibitor: inconclusive; LASV entry inh: inconclusive; FMDV inh: inconclusive

Results for COc1cc(=O)n2c(c1C(=O)NC(C)c1ccco1)CCN(CC=C(C)C)CC2 (configuration not stated) ?
FMDV inh: 9%

What do the screens show for `Cc1cccc(NC(=O)CSCC(=O)Nc2ccccc2N2CCCC2)c1`?
HCMV inh: -35; MARV entry inh: inconclusive; HCV inhibitor: -12%; LASV entry inh: 17%; FMDV inh: 0%

What do the screens show for `O=C(COc1ccccc1F)Nc1ccc2nc(SCC(=O)N3CCCC3)sc2c1`?
HCMV inh: -63*; MARV entry inh: inconclusive; LASV entry inh: 3%[46.1 µM]; FMDV inh: inconclusive

How did Cn1cnc(S(=O)(=O)N2CCC(C(=O)Nc3ccc(Cl)c(C(F)(F)F)c3)CC2)c1 do in these assays?
HCMV inh: -76*; LASV entry inh: 18%[46.1 µM]; FMDV inh: inconclusive

What do the screens show for `COc1ccc(/C=N/NC(=O)c2ccc(-c3ccccc3)cc2)cc1O`?
HCMV inh: -60*; MARV entry inh: 10%; HCV inhibitor: inconclusive; LASV entry inh: inconclusive; FMDV inh: inconclusive

Results for CCCCN(C)CCNC(=O)c1cc(-c2ccc(Cl)s2)nc2ccccc12 ?
HCMV inh: -101*; MARV entry inh: -9%[46.1 µM]; LASV entry inh: inconclusive; FMDV inh: -23%

How did COc1ccc(OCC(=O)Nc2ccc(N3CCOCC3)c(Cl)c2)cc1 do in these assays?
HCMV inh: -18; MARV entry inh: -2%; HCV inhibitor: 10µM*; LASV entry inh: -9%; FMDV inh: inconclusive

How did Cc1csc(NC(=O)c2cc3c(s2)-c2ccccc2OC3)n1 do in these assays?
HCMV inh: 18; MARV entry inh: inconclusive; HCV inhibitor: 11µM*; LASV entry inh: 15%; FMDV inh: -7%

Results for CCOC(=O)c1c(C)n2c3c(cc(C)cc13)CCC2 ?
HCMV inh: inconclusive; MARV entry inh: inconclusive; HCV inhibitor: 10µM*; LASV entry inh: -2%; FMDV inh: 4%

Results for BrC(=C\c1ccccc1)/C=N/Nc1nc(N2CCOCC2)nc(N2CCOCC2)n1 ?
HCMV inh: 32; MARV entry inh: 7.9µM*; HCV inhibitor: inconclusive; LASV entry inh: -17%; FMDV inh: -26%

What do the screens show for `NC(=O)c1ccccc1NC(=O)CN1CCN(Cc2ccc(Cl)cc2Cl)CC1`?
HCMV inh: inconclusive; MARV entry inh: inconclusive; HCV inhibitor: inconclusive; LASV entry inh: -26%; FMDV inh: 18µM*

How did O=P(CCCCCCCCCP(=O)(c1ccccc1)c1ccccc1)(c1ccccc1)c1ccccc1 do in these assays?
HCMV inh: -35; MARV entry inh: inconclusive; HCV inhibitor: 14µM*; LASV entry inh: inconclusive; FMDV inh: inconclusive

How did O=c1cc(CSc2nnc(-c3cccs3)n2Cc2ccccc2)nc2sc3ccccc3n12 do in these assays?
HCMV inh: -93*; MARV entry inh: inconclusive; HCV inhibitor: inconclusive; LASV entry inh: -26%; FMDV inh: 16µM*

Results for CC(=NCCc1c[nH]c2ccccc12)c1c(O)n(Cc2ccccc2)c(=O)[nH]c1=O ?
HCMV inh: inconclusive; MARV entry inh: inconclusive; HCV inhibitor: inconclusive; LASV entry inh: 11µM*; FMDV inh: inconclusive

How did COc1ccc(CN2CCN(C(=O)CCC(=O)c3ccc(C)s3)CC2)cc1OC do in these assays?
HCMV inh: 0; MARV entry inh: 15%; HCV inhibitor: -2%; LASV entry inh: -1%; FMDV inh: -20%

Results for Cn1c(=O)[nH]c(=O)c2c1nc(SCC(=O)O)n2Cc1ccccc1 ?
HCMV inh: 24; HCV inhibitor: 10%; FMDV inh: -8%

What do the screens show for `O=C(N/N=C/c1ccccc1C(=O)O)c1ccc(COc2cccc3cccnc23)cc1`?
HCMV inh: -7; MARV entry inh: inconclusive; HCV inhibitor: 3%; LASV entry inh: 20%; FMDV inh: 14%

How did CC(CCC(=O)OC[C@H]1O[C@H](C#Cc2ccccc2)C=C[C@H]1Oc1ccc(C)cc1)=NO[C@@H](C)c1cn([C@H](CO)Cc2ccccc2)nn1 do in these assays?
MARV entry inh: 9%[14.2 µM]; LASV entry inh: inconclusive

What do the screens show for `CCCC(c1nnnn1C1CCCCC1)N1C(=O)C(=O)c2ccccc21` (configuration not stated)?
HCMV inh: -17

What do the screens show for `Nc1nonc1-n1nnc(C(=O)N/N=C/c2cc(Br)ccc2O)c1CNc1ccccc1`?
HCMV inh: -93*; MARV entry inh: inconclusive; HCV inhibitor: 10µM*; LASV entry inh: inconclusive; FMDV inh: -20%

What do the screens show for `COc1ccccc1/C=C/C(=O)c1ccccc1`?
HCMV inh: 6; HCV inhibitor: -19%; FMDV inh: 1%

What do the screens show for `CCCCN(C(=O)CSc1nnc(Nc2ccccc2)s1)c1c(N)n(CCC)c(=O)[nH]c1=O`?
HCMV inh: 30; MARV entry inh: -7%; HCV inhibitor: 11%; LASV entry inh: 7%; FMDV inh: 12%

What do the screens show for `O=C(COc1ccccc1-c1ccccc1)N/N=C/c1cccnc1`?
HCMV inh: inconclusive; HCV inhibitor: inconclusive; FMDV inh: -3%

How did O=C(CSc1nnc(-c2ccccc2)o1)c1nnc(-c2ccccc2)o1 do in these assays?
HCMV inh: 63; MARV entry inh: 0%; HCV inhibitor: -25%; LASV entry inh: 13%; FMDV inh: -10%

What do the screens show for `CCC(=O)Nc1ccc(Cl)c(NC(=O)c2cccc(OC)c2)c1`?
HCMV inh: -88*; MARV entry inh: -11%[46.1 µM]; HCV inhibitor: inconclusive; LASV entry inh: -6%[46.1 µM]; FMDV inh: 6%

What do the screens show for `Cc1ccc(C(CC(=O)NCC2(c3ccccc3)CCCC2)c2ccccc2)c(O)c1` (configuration not stated)?
HCMV inh: -15; MARV entry inh: inconclusive; LASV entry inh: inconclusive; FMDV inh: 7.9µM*

Results for O=C(OCCOc1ccc(Cl)cc1)c1cc(S(=O)(=O)N2CCCCC2)ccc1N1CCOCC1 ?
HCMV inh: inconclusive; HCV inhibitor: 3.5µM*; FMDV inh: inconclusive
